Cycloheximide cs: counter-screen for Shiga toxin inhibitors: cycloheximide protein synthesis inhibition. 300,000 tested, 12% active. cell reporter, cycloheximide protein synthesis inhibition counterscreen. max response, %. AID 2314; in the data active means max response mostly above about 13%, no sharp cut-off; inactive means mostly below about 14%; further: read at 38.3 µM for the half of the compounds with a filed dose; 0% is about no effect
Giardia FBPA inh: inhibitors of Giardia lamblia fructose-1,6-bisphosphate aldolase; purified Giardia FBPA; Potency, µM (top dose mostly 59.6 µM), for inactives: at the top dose activity, negative = inhibition, usual class: inhibitors; A8B2U2; 290,000 tested, 0.71% active; further: potency means the concentration at half of the fitted maximal effect; on the % scale 0 is the no-effect control and ±100 the full control effect; nearly all actives have a fitted effect of over 55% in size
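Giardia FBPA (40 nM reagent) was preincubated 10 min at RT with compound (up to 57.5 uM final), then substrate plus GAPDH/TPI/NAD/arsenate coupling system with diaphorase/resazurin was added; resorufin fluorescence (525/598 nm) was read after 20 min.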
Sm TGR block: inhibitors of Schistosoma mansoni thioredoxin glutathione reductase | purified TGR, DTNB reduction, TNB absorbance 405 nm | Potency, µM (highest dose often 114 µM), inactives show at the top dose activity change, negative = inhibition, usual class: inhibitors | 360,000 tested, 3% active; further: potency means the concentration at half of the fitted maximal effect; on the % scale 0 is the no-effect control and ±100 the full control effect; nearly all actives have a fitted effect of over 60% in size
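Kinetic colorimetric format: TGR-catalysed, NADPH-driven DTNB reduction monitored via TNB absorbance. Enzyme dispensed at 20 nM; compound exposure 15 min at room temperature before reaction start.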
Tb PYK inh: inhibitors of Trypanosoma brucei pyruvate kinase; Q57TT1; TbPYK enzyme, Kinase-Glo Plus ATP luminescence, 45 min; Potency, µM (series often up to 76.8 µM), for inactives: top-dose activity, negative = inhibition, actives largely listed as inhibitors; 410,000 tested, 0.12% active; further: potency means the concentration at half of the fitted maximal effect; on the % scale 0 is the no-effect control and ±100 the full control effect; nearly all actives have a fitted effect of over 50% in size
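Assay buffer: 50 mM TEA pH 7.2, 100 mM KCl, 10 mM MgCl2, 0.05% BSA, 0.01% Tween-20. Pyruvate kinase from T. brucei plus substrate met compound, then ADP (130 uM final). Luminescence was read post 45 min RT.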
Shiga inhibitor: blocks Shiga toxin action in Vero cells | Vero cells, Shiga toxin protein synthesis inhibition reporter | AID 2315 | 290,000 tested, 9.2% active | inhibition, % at 38.7 µM; in the data active means inhibition mostly above about 28%, no sharp cut-off; inactive means mostly below about 43%; further: 0% is about no effect
LmPK inh: LmPK (Leishmania mexicana) enzyme inhibition | 290,000 tested, 0.37% active | Potency, µM (doses to about 57.5 µM), for inactives: top-dose activity change, negative = inhibition, usual class: inhibitors | purified LmPK, Kinase-Glo ATP luminescence, 1 h; further: potency means the concentration at half of the fitted maximal effect; on the % scale 0 is the no-effect control and ±100 the full control effect
Target sequence (Q27686 whole entry, looked up): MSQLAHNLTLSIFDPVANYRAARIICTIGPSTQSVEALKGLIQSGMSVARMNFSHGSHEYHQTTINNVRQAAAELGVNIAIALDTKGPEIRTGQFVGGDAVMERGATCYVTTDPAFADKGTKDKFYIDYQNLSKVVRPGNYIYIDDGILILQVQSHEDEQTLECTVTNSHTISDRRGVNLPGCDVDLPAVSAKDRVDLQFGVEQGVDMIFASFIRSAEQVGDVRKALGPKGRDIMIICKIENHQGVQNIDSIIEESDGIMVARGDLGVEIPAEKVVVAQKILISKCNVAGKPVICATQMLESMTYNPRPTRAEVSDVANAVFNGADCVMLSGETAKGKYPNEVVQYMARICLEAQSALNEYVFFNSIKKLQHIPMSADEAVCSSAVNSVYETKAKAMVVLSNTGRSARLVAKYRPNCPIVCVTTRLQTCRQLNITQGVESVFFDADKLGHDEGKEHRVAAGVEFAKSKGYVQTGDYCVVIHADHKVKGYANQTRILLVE
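Screened at intermediate enzyme activity to detect both inhibitors and activators: LmPK at 0.1 nM, with a 0.5 nM enzyme column as activation reference. PEP 0.5 mM, ADP 0.1 mM; ATP detected by luminescence after 1 h.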
The depositor's hits bear a star; ? = inconclusive; . = no result shown; + = active, no number; [ ] = dose if it differs, or a comment. The entries come from a sample that favours hits as a whole. Unless noted, the call rests on the fitted dose curve; in most records, active means well fitted curve in the direction sought with a large enough effect; inconclusive means small, poorly fitted or top-dose-only effect, or another doubt; inactive means no such curve, though single readings can be large; an effect the other way counts as inactive or inconclusive.

SMILES	Cycloheximide cs	Giardia FBPA inh	Sm TGR block	Tb PYK inh	Shiga inhibitor	LmPK inh
O=C(NCC1CCCO1)c1cc(Br)c(Br)s1 (stereo not drawn)	8	.	12%	-1%	22	3%
COc1ccc(Oc2nccc(-c3ccccc3)c2C#N)cc1	77*	0%	51%	0%	133*	3%
Cc1ccc(C(C)C)c(OCc2ccc(C(=O)N/N=C/c3cccc(O)c3O)cc2)c1	29*	?	-5%	-4%	+	3%
O=C(Nc1ccc(NC(=O)C2CC2)cc1)c1cccs1	43*	-16%	-24%	-5%	67*	-2%
C/C=C/c1ccc(Oc2nnnn2-c2ccc(C(=O)O)cc2)c(OC)c1	-2	29%	35µM*	-11%	-5	-7%
C/C(CC(=O)Nc1ccccn1)=N\NC(=O)c1ccccc1	30*	0%	-3%	.	21	-4%
S=C(c1ccc(-c2cccc(Cl)c2)o1)N1CCCCC1	49*	1%	?	-17%	55*	-9%
Cc1ccccc1C(=O)NC(=S)Nc1sc2c(c1C#N)CCC(C)C2 (stereo not drawn)	-3	-11%	-17%	0%	28	5%
Cc1csc(NC(=O)CSc2nsc(SCC(=O)Nc3nc(C)cs3)c2C#N)n1	41*	3%	-4%	7%	117*	4%
O=C(c1ccc2c3n(nc2c1)-c1ccccc1CO3)N1CCOCC1	31*	0%	-1%	18µM*	58*	14µM*
O=C(Nc1cccc(NC(=O)c2cccc([N+](=O)[O-])c2)n1)c1cccc([N+](=O)[O-])c1	13	-2%	1%	-1%	.	1%
O=C(CSc1nnc(NC(=O)C2CC(=O)N(c3ccccc3)C2)s1)NCc1ccco1 (stereo not drawn)	-2	-11%	45µM*	5%	-7	-8%
COC(=O)CSc1cnc2ccccc2n1	-5	-1%	1%	4%	-5	-4%
COc1ccnc(Oc2ccc(C)cc2)c1C#N	37*	5%	10%	1%	121*	-1%
CC(C)NC(=O)c1cc2c(Cl)nc3ccccc3c2s1	.	.	6%	7%	.	.
COc1ccc(-c2nc(NC(=O)CSCCO)sc2C)cc1	24	2%	-22%	3%	70*	-4%
COc1ccc(CCNC(=O)COC(=O)c2cc(=O)[nH]c3ccccc23)cc1	.	.	.	-12%	.	.
c1ccc2c(c1)[nH]c1nc(SCCN3CCOCC3)nnc12	13*	-15%	-26%	-17%	27	-3%
COC(=O)c1cc(C)sc1NC(=O)CCc1ccccc1	-2	5%	2%	-10%	.	5%
Cn1cc(Br)c(NC(=O)/C=C/C(=O)O)n1	20	?	0.63µM*	-9%	7	1%
O=C(Nc1ccc(F)cc1F)c1cc(Cl)sc1Cl	30*	1%	3%	5%	86	-3%
COc1ccc(-c2nc3cc(NC(=S)NC(=O)Cc4ccccc4)ccc3o2)cc1	35*	0%	-11%	-14%	37	-1%
COc1ccc(-c2cc(C(F)(F)F)nc(SCC(=O)NCC(C)C)n2)cc1OC	.	.	2%	3%	.	.
O=C(Nc1ccc(Cl)cc1Cl)c1ccc2ncsc2c1	41*	7%	3%	-19%	78*	3%
CCC(=O)N=c1sc2ccccc2n1-c1ccccc1	-2	-1%	10%	3%	30	-2%
Cc1cccc(NC(=S)NC(=O)CCc2ccccc2)c1C	18*	-3%	?	-6%	22	7%
Cn1c(OCC2CCCO2)nc2cc(-c3ccccc3)sc2c1=O (stereo not drawn)	.	.	.	4%	.	.
CC(C)C(=O)NNC(=O)CN1CCN(c2nc(-c3ccccc3)cs2)CC1	-3	0%	16%	-8%	-10	5%

Source: PubChem
